Measurements from PubChem BioAssay (NCATS).
Records with an inconclusive call do not appear. Where a call stands in place of a potency, no number is given. Activity calls are given as the source filed them. Calls follow the shape of the dose curve; as a rule, active = well fitted curve in the direction sought with a large enough effect; inconclusive = small, poorly fitted or top-dose-only effect, or another doubt; inactive = no such curve, though single readings can be large or run the other way.

Each compound was assayed against Glucagon-like peptide 1 receptor (Homo sapiens) (UniProt P43220) (assay: qHTS of GLP-1 Receptor Agonists: LOPAC Validation (AID 624148;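 also: luminescence from a luciferase reporter switched on by cAMP; higher luminescence signal means agonism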)). Conditions: GLP-1R agonist cell assay; series mostly up to 46.1 µM.
Description: The overall goal of this project was to develop a novel assay for discovering small molecule ligands for class B1 G protein-coupled receptors (GPCRs). Very few agonists (or inverse agonists) with generally weak activity for this entire group of physiologically important receptors are known to date. To establish proof-of-principle that this critical bottleneck can be overcome with a suitable screening approach, our studies focused on the class B1 receptor for glucagon-like peptide-1 (GLP-1R), a potential therapeutic target for diabetes and neurodegenerative disease.
The assay was developed in a "mix and measure" format using a cell-based functional readout. Toward this goal, stably transfected HEK293 cell clones were established that co-express (i) a cAMP-responsive luciferase reporter gene, and (ii) GLP-1Rs that upon ligand interaction either stimulate (agonists) or inhibit (inverse agonists) luciferase activity. In different cell lines to be used for screening, expressed GLP-1Rs are specifically optimized for high sensitivity detection of either weak agonists (hypersensitive receptor) or inverse agonists (constitutively active receptor mutant). In addition, control cell lines were developed that express either the cAMP-responsive reporter gene without recombinant GLP-1Rs (enabling initial exclusion of GLP-1R independent effects of candidate probes), or the reporter gene together with wild type GLP-1Rs (for confirmation of probe activity at this receptor), or the reporter gene in combination with the constitutively active orphan receptor GPR119 (enabling initial exclusion of GLP-1R independent inhibitory effects of candidate inverse agonists).
To that end, this assay was optimized for 1536-well format and screened against the MLSMR.
NIH Molecular Libraries Probe Production Network [MLPCN]
NIH Chemical Genomics Center [NCGC]
PI Name: Martin Beinborn, Tufts Medical Center
In a white solid 1536-well plate, 6 uL of cells are dispensed in DMEM without phenol red, 10% Nu serum, and 1% pen-strep medium. The plates are then incubated for 12 hours at 37 deg C at 5% CO2 before 23 nL of compounds are added. After a 4-6 hr incubation at37 deg C and 5% CO2, 3 uL of detection reagent are added and after a 12 min incubation at RT, a luminescent read is obtained on the ViewLux.

Glucagon-like peptide 1 receptor (Homo sapiens), sequence (P43220 whole entry, looked up): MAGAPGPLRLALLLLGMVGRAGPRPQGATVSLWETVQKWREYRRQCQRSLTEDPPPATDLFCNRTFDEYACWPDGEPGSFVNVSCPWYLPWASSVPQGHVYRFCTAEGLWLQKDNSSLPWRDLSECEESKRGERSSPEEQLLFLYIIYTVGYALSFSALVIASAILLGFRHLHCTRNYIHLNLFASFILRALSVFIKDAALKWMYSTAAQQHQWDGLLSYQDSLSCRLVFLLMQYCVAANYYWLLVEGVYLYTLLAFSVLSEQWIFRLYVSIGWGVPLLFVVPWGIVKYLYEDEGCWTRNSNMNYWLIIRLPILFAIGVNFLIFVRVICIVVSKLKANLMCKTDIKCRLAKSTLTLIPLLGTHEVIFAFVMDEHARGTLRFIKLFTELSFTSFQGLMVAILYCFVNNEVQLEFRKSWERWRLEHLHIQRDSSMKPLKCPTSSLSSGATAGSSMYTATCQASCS

Compound | Potency
COc1ccccc1N1CCN(CCCCNC(=O)c2ccc3ccccc3c2)CC1 | inactive
CN(C)C(=O)/N=N/C(=O)N(C)C | inactive
CCCCC[C@H](CC(=O)NO)C(=O)N[C@H](C(=O)N1CCC[C@H]1CO)C(C)C | inactive
Cc1cc2c(cc1Cl)N(C(=O)Nc1ccnc3ccccc13)CC2 | inactive
CC(C)(C)c1ccc(/C=C/C(=O)Nc2ccc3c(c2)OCCO3)cc1 | inactive
C=CCN1CCc2c(cc(O)c(O)c2Br)[C@@H](c2ccccc2)C1 | inactive
COc1cccc(OC)c1OCCNCC1CSc2ccccc2O1 (stereo not given) | inactive
S=C(S)N1CCCC1 | inactive
Cn1cc(C(=O)OCC2CCN(CCNS(C)(=O)=O)CC2)c2ccccc21 | inactive
CCCCCCCCCCCCCCSCC(=O)O | inactive
OC[C@H]1NC[C@@H](O)[C@@H]1O | inactive
CNCCc1cnc(CCC(c2ccccc2)c2ccccc2)[nH]1 | inactive
N[C@@H](Cc1ccc(F)cc1)C(=O)O | inactive
NC/C=C\C(=O)O | inactive
Cn1c(=O)c2[nH]c(-c3ccc(S(=O)(=O)O)cc3)nc2n(C)c1=O | inactive
CC(=O)C(C)=O | inactive
CCCCCCN(CCCCCC)C(=O)Cc1c(-c2ccc(F)cc2)[nH]c2ccccc12 | inactive
N[C@@H](CS(=O)O)C(=O)O | inactive
CN1CCCC1CCOC(C)(c1ccccc1)c1ccc(Cl)cc1 (stereo not given) | inactive
Nc1ccc(N2C(=O)c3ccccc3C2=O)c(Cl)c1 | inactive

Compound | Potency
CC(C)(C)NCC(O)COc1cccc2[nH]c(=O)[nH]c12 (stereo not given) | inactive
CCCCCCC(=O)OC1CC(C)(C)NC(C)(C)C1 | inactive
COC1(C2=NCCN2)COc2ccccc2O1 (stereo not given) | inactive
Cc1nc(N=Nc2cc(S(=O)(=O)O)c3cc([N+](=O)[O-])cc(S(=O)(=O)O)c3c2)c(COP(=O)(O)O)c(C=O)c1O | inactive
CNC(=O)c1cc2c(cn1)[nH]c1ccccc12 | inactive
N#Cc1cc([N+](=O)[O-])c2sc(C(N)=O)[n+]([O-])c2c1 | inactive
Cc1nc2n(c(=O)c1CCN1CCC(c3noc4cc(F)ccc34)CC1)CCCC2O (stereo not given) | inactive
CN1CCN(c2nc3cc(C(F)(F)F)ccc3n3cccc23)CC1 | inactive
NC(N)=NC(N)=Nc1ccccc1 | inactive
CC[C@H](NC(=O)c1c(C)c(-c2ccccc2)nc2ccccc12)c1ccccc1 | inactive
N=C(N)c1ccc(N)cc1 | inactive
O=C(O)c1cccnc1C(=O)O | inactive
O=C(O)/C=C/c1cnc[nH]1 | inactive
COc1cc2c(CCNC(C)=O)c[nH]c2cc1O | inactive
CC#CCOC(=O)c1c(C)nc2sc3c(c2c1N)CCC(O)C3 (stereo not given) | inactive
COCc1nc2c([nH]1)c(=O)n(C)c(=O)n2CC(C)C | inactive
Nc1ncnc2c1ncn2C1CCCO1 (stereo not given) | inactive
O=C(O)C1=CCNCC1 | inactive
NC1(C(=O)O)CC1 | inactive
Cc1cccc(C2CN(C)CCc3c2cc(O)c(O)c3Cl)c1 (stereo not given) | inactive
